# High-throughput results as filed in PubChem BioAssay.
# Shown are actives, neighbours in structure and some others; about 2.2% of the full set was active somewhere.
# aSyn yeast inh: inhibitors of alpha-synuclein toxicity in yeast; Yeast expressing alpha-synuclein, growth rescue, BacTiter-Glo, 24 h; Potency, µM (highest dose often 46.1 µM), usual class: activators; 0.14% of 370,000 active; AID 652106; note: nearly all actives have a fitted effect of over 65% in size
#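 Screening used galactose-induced yeast with toxic alpha-synuclein levels, exposed to compound for 24 hr at 30 deg C. Cell growth, read with BacTiter-Glo luminescence, gave the measured signal.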
# FUS suppressor: rescues growth of FUS-expressing yeast; AID 1347120; Potency, µM (doses to about 76.6 µM), usual class: activators; 0.24% of 390,000 active; S. cerevisiae FUS-expressing, growth rescue, OD600, 24 h; note: nearly all actives have a fitted effect of over 55% in size
#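 Galactose (2%) drives FUS expression in yeast precultured in raffinose; seeding density OD 0.005. Test compounds incubated 24hr at 30C and 99% humidity before absorbance at 600 nm was measured.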
# Abeta yeast res: restores growth of yeast expressing A-beta42 peptide; 0.063% of 410,000 active; yeast expressing A-beta42, growth rescue, OD600, 48 h; response scale: 0% DMSO, 100% iron-clioquinol control; Potency, µM (doses to about 46.1 µM), usual class: activators; note: nearly all actives have a fitted effect of over 55% in size
#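 Growth rescue measured by 600 nm absorbance after 48 h yeast culture at 30 C with compound. Values normalized between DMSO and an equimolar ferric chloride plus clioquinol control.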
# Mito fusion act: inhibitors of mitochondrial division or activators of mitochondrial fusion. S. cerevisiae fusion-defective mutant growth rescue, CellTiterGlo 48 h. Potency, µM (series often up to 46.1 µM), actives largely listed as activators. 0.23% of 320,000 active; note: nearly all actives have a fitted effect of over 45% in size
#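 Growth-rescue viability read-out: after 48 h at the non-permissive 37C in glycerol/ethanol YPEG, yeast mitochondrial fusion mutants are measured by CellTiterGlo luminescence; compounds (23 nl pinned per well) restoring growth score as division inhibitors or fusion activators.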
# ERG-DNA inh: ERG Ets/DNA interaction inhibition | 0.028% of 370,000 active | fluorescence polarization, His-ERG Ets domain / labelled DNA | AID 624246 | Potency, µM (highest dose often 76.9 µM), most hits filed as inhibitors; active = well fitted inhibition curve with a large enough effect in the polarisation, with a control signal flat; inconclusive = small, poorly fitted or top-dose-only effect, or effect the other way, or a change in a side signal; inactive = no such curve, though single readings can be large or run the other way; the % refers to the polarisation;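 note: polarization taken with two DNA probes labelled with fluorescein and Texas red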
# Target sequence (P11308 whole entry, looked up, the tested form may be a part): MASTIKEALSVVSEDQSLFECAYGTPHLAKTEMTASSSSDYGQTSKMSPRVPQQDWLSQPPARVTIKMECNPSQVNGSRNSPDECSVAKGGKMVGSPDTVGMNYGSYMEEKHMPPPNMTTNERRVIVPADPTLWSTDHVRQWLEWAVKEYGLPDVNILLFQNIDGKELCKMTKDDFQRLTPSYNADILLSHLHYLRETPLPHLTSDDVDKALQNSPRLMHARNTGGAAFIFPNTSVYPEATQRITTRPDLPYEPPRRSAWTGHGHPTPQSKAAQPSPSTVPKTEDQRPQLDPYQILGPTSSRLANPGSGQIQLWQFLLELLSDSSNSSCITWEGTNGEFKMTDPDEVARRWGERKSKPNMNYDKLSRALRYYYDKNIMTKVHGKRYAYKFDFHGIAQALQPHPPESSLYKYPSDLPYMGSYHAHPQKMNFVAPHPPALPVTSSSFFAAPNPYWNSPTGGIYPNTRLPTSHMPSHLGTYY
#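 His-tagged ERG Ets domain (1 uM in the protein solution; 300mM KCl, 50mM Tris-HCl, 1mM EDTA, 1mM DTT, pH 7.5) received compound, then a probe mix of 5 nM fluorescein-DNA and 100nM Texas-615-DNA. Fluorescence polarization was read for both dyes.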
# TDP-43 yeast inh: rescues yeast growth from TDP-43 toxicity; TDP-43 expressing yeast growth rescue, BacTiter-Glo, 24 h; Potency, µM (series often up to 46.1 µM), actives largely listed as activators; 1.8% of 410,000 active; note: nearly all actives have a fitted effect of over 50% in size
#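 Yeast cells expressing TDP-43 under galactose induction are exposed to compounds for 24 hr at 30 deg C. BacTiter-Glo luminescence measures growth, so protective compounds score as activators.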
# A number is an active result; 0 = inactive; ? = inconclusive; - = no result shown; ! = a repeat was not active; [ ] = dose if it differs, or a comment. Unless noted, calls come from the whole dose curve; as a rule, active = well fitted curve in the direction sought with a large enough effect; inconclusive = small, poorly fitted or top-dose-only effect, or another doubt; inactive = no such curve, though single readings can be large; an effect the other way counts as inactive or inconclusive.
SMILES,aSyn yeast inh,FUS suppressor,Abeta yeast res,Mito fusion act,ERG-DNA inh,TDP-43 yeast inh
CCCCCCCCN1C(=O)[C@@H](CC(=O)NCC2CCCCC2)C[C@@]2(C(=O)OC)C1=C[C@H](C(C)C)O[C@@H]2C1CC1,-,0,-,-,-,-
O=C(c1c[nH]c(C(=O)N2CCN(c3ccccc3F)CC2)c1)c1cccc(Cl)c1Cl,?,0,3.2µM,0,0,25µM
Cc1cccc(N2CCN(C(=O)C3CCN(C(=O)c4cc5sccc5n4C)CC3)CC2)c1C,-,?,?,-,0,35µM
Cc1cccc2c1nc(-c1ccccc1)n1cnnc21,0,0,0,0,0,14µM
Cc1ccc2onc(CC(=O)N3CCN(c4cccc(Cl)c4)CC3)c2c1,-,?,0,-,0,20µM
Cc1ccc(C)c(NC(=O)Cn2ncc3c(C)n(Cc4ccc(F)cc4)c(C)c3c2=O)c1,-,0,0,-,0,0
O=C(CSc1ccc(-c2cccs2)nn1)N1CCCCC1,0,-,0,0,-,22µM
Cc1cc(C)c(NC(=O)CCS(=O)(=O)c2cc3c(cc2Cl)NC(=O)CO3)c(C)c1,0,0,0,-,0,0
CCCCc1cc(=O)oc2cc(OS(C)(=O)=O)ccc12,0,0,0,15.8µM,0,?
Cc1cccc(N2CCN(C(=O)CS(=O)(=O)c3cccc4nsnc34)CC2C)c1 (centres undefined),0,0,0,-,0,?
Cc1cc(NS(=O)(=O)c2ccc(NC(=O)COc3ccc(Cl)cc3)cc2)nc(C)n1,-,0,0,-,0,0
O=c1oc2c(CN3CCOCC3)c(O)ccc2cc1-c1ccc(Cl)cc1,-,0,0,-,0,13µM
CC1CCCC(NC(=O)c2cccc(S(=O)(=O)NCc3ccccc3)c2)C1C (centres undefined),0,0,0,0,0,35µM
O=C(O)CCc1nc(-c2ccccc2)c(-c2ccccc2)o1,0,-,-,16.4µM!,-,-
COC(=O)[C@H](C)NC(=O)[C@@H]1CC=C[C@@H]2CCN(CCc3ccccc3)C(=O)[C@@H]21,-,0,-,-,-,-
COc1cccc(-c2csc(N3CCN(C(=O)Nc4ccc(F)cc4)CC3)n2)c1,0,12.6µM,0,?,0,17.8µM
COC(=O)C1=CC(C(=O)c2cccs2)=NN(c2ccc(OC)cc2)C1C(=O)OC (centres undefined),0,0,0,18µM,0,0
CC1CN(C(=O)c2ccccc2OCc2ccc(Cl)cc2Cl)CC(C)O1 (centres undefined),0,0,0,0,0,28µM
COc1ccc2c(c1)CCc1c(C(=O)NCC(C)C)noc1-2,0,0,0,0,0,0
O=C(Nc1cccc(F)c1)c1ccc(-c2ccccc2C(F)(F)F)o1,-,-,-,0,-,-
COc1ccccc1C(=O)N1CCCN(C(=O)c2ccccc2OC)CC1,0,0,0,0,0,0
COc1ccccc1CNS(=O)(=O)c1ccc(Br)s1,0,0,0,0,0,12.6µM
CCn1c(COc2cccc(C)c2)nnc1SCC(=O)Nc1cccc(C(=O)OC)c1,0,0,0,0,0,20µM
Clc1ccc(CN2CCN(N=Cc3cccc(OCc4ccccc4)c3)CC2)cc1,-,0,-,-,-,-
CC(C)(C)c1cc(C(=S)N2CCCC2)cc(C(C)(C)C)c1O,0,0,0,0,0,0
SMILES,aSyn yeast inh,FUS suppressor,Abeta yeast res,Mito fusion act,ERG-DNA inh,TDP-43 yeast inh
CCC(C)N(c1nc(C)nc2c1nnn2Cc1ccccc1)C(C)CC (centres undefined),-,0,-,-,-,-
Cc1ccc2ccc(C(Nc3ccccc3)c3ccc(F)cc3)c(O)c2n1 (centres undefined),0,0,?,-,-,3.2µM
Cc1ccc(NC(=S)NC(=O)C2CC2)cc1Cl,0,0,?,0,0,32µM
Cc1cccc(C)c1-n1nnnc1C(c1ccnc2ccccc12)N1CCN(C(=O)OCc2ccccc2)CC1 (centres undefined),0,0,0,-,-,0
COc1ccc(C(C)(NC(C)=O)c2nc(-c3cccnc3)cs2)cc1 (centres undefined),0,0,0,-,-,?
S=c1[nH]nc(-c2cc(-c3ccccc3)n[nH]2)n1N=Cc1cccc(Oc2ccccc2)c1,-,0,-,-,-,-
Cc1ccc(CN[C@@H]2CC[C@@]34CCCN3C(=O)CCC[C@H]4C2)o1,-,0,-,-,-,-
COc1ccc(-n2nnnc2C(c2cc3ccccc3o2)N2CCN(C/C=C/c3ccccc3)CC2)cc1 (centres undefined),0,0,0,-,-,0
COc1ccc(-n2nc(C(=O)Nc3cc(C)c(Cl)cc3OC)c3c4ccccc4n(C)c3c2=O)cc1,-,0,0,-,0,0
S=C(S)OC1CC2CC1C1CCCC21 (centres undefined),0,0,0,18.4µM,0,0
CCc1nc2c(OCC(=O)c3ccc(Cl)cc3Cl)cccn2c1N(C)C(=O)c1ccncc1,0,0,0,-,-,0
COCc1cccc(-c2csc(C(N)c3ccc(F)c(F)c3)n2)c1 (centres undefined),0,0,0,-,-,0
COc1ccc(N2COC3c4cccc5cccc(c45)C32)cc1 (centres undefined),0,0,0,0,0,11µM
Cc1cc(Cl)ccc1OCC(=O)N1CCCN(C(=O)COc2ccc(Cl)cc2C)CC1,?,-,0,0,-,25.1µM
Cc1cc(C)c(OCC(=O)Nc2cccc(-c3nc4ncccc4o3)c2)c(Br)c1,-,0,0,-,0,0
Brc1ccc(-c2csc(-c3c[nH]c4ccccc34)n2)cc1,0,0,0[9.22 µM],0,0,0
CC(=O)Nc1cc(-c2ccccc2F)cn2c(-c3ccccc3)cnc12,0,0,0,-,-,20µM
COc1ccc(/C(C)=N/NC(=S)NCCc2ccccc2)cc1,0,0,12.6µM,0,0,0[0.397 µM]
COc1ccc(CCNC(=O)CCc2c(C)nc3cc(-c4ccccc4OC)nn3c2C)c(OC)c1,-,?,0,-,0,17.8µM
Cc1ccc(C(=O)CSc2nnc3c4ccccc4nc(C(C)(C)C)n23)cc1,0,0,0,0,0,0
COc1ccc(-n2c(CC3C(=O)N(C)c4ccc(C)cc43)nc3ccccc3c2=O)cc1 (centres undefined),-,0,0,-,0,0
O=C(c1cc(-c2ccccc2Cl)nc2ccccc12)N1CCC1,0,0,0,0,0,?
CCC(NC(=O)CCc1c(C)c2cc3c(C)c(C)oc3cc2oc1=O)C(=O)N[C@@H](Cc1ccccc1)C(=O)O (some centres undefined),0,28.2µM,0,0,0,0
CN(/N=C/c1ccccc1Cl)c1ncc(Cl)cc1C(F)(F)F,0,0,0,0,0,0
Clc1ccc(-n2nnnc2-c2cnc(-c3ccncc3)nc2-c2cccs2)cc1,0,0,0,14µM,0,0
Cc1cccc(CNC(=O)c2ccc3c(c2)N(C)CCS3)c1,0,0,0,0,0,?
CN1C(=O)/C(=C2\SC(N3CCCCCC3)=NC2=O)c2ccccc21,0,0,0,0,0,16µM
